This is part of a sample that, as a whole, favours compounds with a hit. Of some 83,000 tested, about 20% had one in any assay.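 Step 1: grow cells in 96-well plates. Step 2: add test compound at a single concentration. Step 3: incubate 48 h. Step 4: record percent growth.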 Values without a mark were called inactive. The source made the active and inactive calls. The calls were made as follows: active = growth percent below 10; inactive = the rest.

The record followed here is PubChem BioAssay (NCI).

Holding throughout (experiment): NCI-60 one-dose screen, 48 h (100 = growth as untreated, 0 = no growth, -100 = all killed)
The test system of test [1] is SK-MEL-2 melanoma. Conditions: 10 µM unless noted.
Test [2] has as its system EKVX NSCLC. The settings on record: 10 µM unless noted.
Test [3] deals with SN12C renal. The settings on record: 10 µM unless noted.
Test [4] concerns TK-10 renal. The settings on record: 10 µM unless noted.
In test [5] the test system is ACHN renal. Conditions: 10 µM unless noted.
In test [6] the test system is A498 renal. Conditions: 10 µM unless noted.
For test [7], the system named is CCRF-CEM leukemia. Conditions: 10 µM unless noted.
Test [8] has as its system MOLT-4 leukemia. The settings on record: 10 µM unless noted.
Test [9] has as its system SR leukemia. Conditions: 10 µM unless noted.
Test [10] relates to RPMI-8226 leukemia. Conditions: 10 µM unless noted.
The test system of test [11] is OVCAR-8 ovarian. The settings on record: 10 µM unless noted.
In test [12] the test system is OVCAR-5 ovarian. The settings on record: 10 µM unless noted.
For test [13], the system named is OVCAR-4 ovarian. Conditions: 10 µM unless noted.
In test [14] the test system is SK-OV-3 ovarian. Conditions: 10 µM unless noted.
In test [15] the test system is IGROV1 ovarian. Conditions: 10 µM unless noted.
Test [16] has as its system OVCAR-3 ovarian. Conditions: 10 µM unless noted.
Test [17] has as its system NCI/ADR-RES ovarian. Conditions: 10 µM unless noted.
Test [18] relates to HS 578T breast. The settings on record: 10 µM unless noted.
For test [19], the system named is CAKI-1 renal. Conditions: 10 µM.

On to `ClC1c2ccccc2CCc2ccccc21`, for which the growth was 87.8% in test [1]; 94% in [2]; 103% in test [3]; 101% in test [4]; 95.8% in test [5]; 102% in test [6]. In addition, the growth in test [7] was 98.7%; in test [8], 107%; in [9], 89.2%; in test [10], 92%; in test [11] it was 94.7%; in [12], 86.4%. Further, the growth in test [13] was 85.9%; in test [14], 91.2%; in [15], 72.5%; in test [16], 100%; in [17], 116%.

For `COc1cc2c(/C=C3/C(=O)Nc4ccc(O)cc43)c(Cl)n(Cc3cc(OC)c(OC)c(OC)c3)c2cc1C`, the growth was 36.7% in test [1]; 13.3% in [2]; 59.6% in test [3]; 25.8% in test [4]; 130% in test [5]; 24.9% in test [6]. The growth in test [7] was -9.62% (active); in [8] it was -24.1% (active); in test [9] it was -38.1% (active); in test [11] it was 22.3%; in test [12], 74.1%; in test [13] it was 21.8%. The growth in test [14] is 38.5%; in [15], 26.9%; in test [18], 4.73% (active); in [17], 9.32% (active).

In the case of `S=c1ssnc1-c1ccccn1`, the growth was 31.6% in test [1]; 65.2% in test [2]; 38% in test [3]; 40.1% in test [4]; 15.4% in test [5]; 13% in test [6]. Also, the growth in test [7] was -6.05% (active); in test [8], 0.997% (active); in test [9] it was -25.5% (active); in [10], 10.2%; in [11], 54.9%; in test [12], 70.1%. In addition, the growth in test [13] was 56.1%; in test [14] it was 67.8%; in [15] it was 15.2%; in [18] it was -7.73% (active); in test [17] it was 48.4%.

On to `Nc1ccc(S(=O)(=O)Nc2ccnn2-c2ccccc2)cc1`, for which the growth in test [1] was 115%; in test [2], 93.8%; in test [3], 99.7%; in test [4], 117%; in [19], 92.7%; in test [6] it was 107%. The growth in test [7] is 107%; in test [8], 98.1%; in [9], 95.5%; in [10] it was 117%; in test [11] it was 93.7%; in test [13] it was 109%. Moreover, the growth was 103% in test [14]; 107% in test [15]; 111% in [16]; 103% in test [18]; 103% in test [17].

Regarding `COc1ccc(-n2c(-c3ccc(NC(=O)CCCl)cc3)nnc2-c2cc(OC)c(OC)c(OC)c2)cc1`, the growth in [1] is 48.3%; in test [2], 51.2%; in [3], 72.3%; in test [4], 70.2%; in test [6], 65.4%; in test [7], 16.8%. In addition, the growth in test [8] was 6.29% (active); in test [9], 6.09% (active); in test [10], 31%; in test [11] it was 49.2%; in [12], 79.7%; in test [13], 54.1%. Moreover, the growth in test [14] was 45.2%; in test [15] it was 42.4%; in test [16], 4.58% (active); in test [18] it was 56%; in test [17], 55.9%.

As to `NC(N)=N/N=C/c1ccc([N+](=O)[O-])cc1`, the growth is 115% in test [1]; 102% in [2]; 96.7% in test [3]; 112% in [4]; 106% in test [5]; 79.7% in [6]. Also, the growth in [7] is 112%; in test [8], 97.5%; in test [9] it was 110%; in [11], 108%; in test [12] it was 99.1%; in test [13], 102%. For the same compound, the growth in test [14] is 108%; in test [15], 125%; in test [16], 117%; in test [18], 86.5%.

As to `Cc1[nH]c2ccc(F)cc2c1CCNC(=O)C1CCN(C(=O)c2ccc(-c3ccccc3)cc2)CC1`, the growth is 71.6% in test [1]; 44.2% in test [2]; 64.1% in [3]; 52.6% in test [5]; 47.9% in test [6]; 54.1% in test [7]. For the same compound, the growth in test [8] is 26.9%; in test [9] it was 8.16% (active); in test [10], 44.5%; in test [11], 56.3%; in test [12] it was 90.1%; in test [13] it was 44.7%. Besides, the growth in [14] was 63.8%; in test [15] it was 67.1%; in [16] it was 63.8%; in test [18], 72.7%; in test [17], 49.6%.

With `O=C(Cn1c2ccccc2c2ccncc21)N/N=C\c1ccc2ccccc2c1`, the growth in [1] was 63.8%; in test [2], 55.8%; in test [3], 19.9%; in [4] it was 55.1%; in test [5], 4.98% (active); in test [6] it was 85.1%. For the same compound, the growth is 50.4% in [7]; 41.7% in [8]; 33.5% in [9]; -1.73% (active) in test [10]; 14.2% in test [11]; 75.2% in test [12]. Moreover, the growth in test [13] is -11% (active); in test [14] it was 36%; in test [15] it was 43.1%; in test [16], -37.1% (active); in [18], 38.2%; in test [17], 27.2%.

Consider `O=C(Nc1ccc(-n2ccc3c(NC(=O)c4ccccc4)ncnc32)cc1)Nc1ccc(Cl)c(C(F)(F)F)c1`, for which the growth in test [1] was -22.3% (active); in test [2], 8.35% (active); in test [3] it was 16.4%; in [5], 4.23% (active); in test [19] it was -36.8% (active); in [6], 18.3%. Further, the growth in [7] is -14.5% (active); in test [8], 1.2% (active); in test [9] it was 6.03% (active); in test [10], -38% (active); in test [11], -25.3% (active); in test [12], 17.8%. For the same compound, the growth in test [13] is -42.8% (active); in test [14], 79.2%; in test [15] it was -3.16% (active); in test [16], -86.6% (active); in [17], 16%.
